Source: PubChem BioAssay (National Center for Advancing Translational Sciences (NCATS))
In the library only some 0.93% were active in any assay of this set; here they are far more common.
TexasRed fluor: Texas Red fluorescence interference in TRb-SRC2 counter-screen; Potency, µM (doses to about 106 µM), inactives show top-dose fluorescence change, negative = quenching; AID 1479; hit rate 0.29% among 280,000; TRb/SRC2 Texas Red total fluorescence interference; active = well fitted curve in either direction with a large enough effect; inconclusive = small, poorly fitted or top-dose-only effect; also: potency is read from the fitted curve at half-maximal effect
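Flags fluorescent or light-absorbing compounds by total fluorescence, S + 2P, at 555 nm excitation and 632 nm emission. Mixture: 20 nM Texas Red SRC2 peptide, 0.6 uM human TRb LBD, 1 uM T3, 5% DMSO; compound exposure 5 h at ambient temperature.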
RGS12 GoLoco inh: RGS12 GoLoco-Gai1 interaction inhibition. P63096. Gai1:RGS12 GoLoco peptide FP, rhodamine, 10 min. Potency, µM (series often up to 61.6 µM), inactives show at the highest dose activity, negative = inhibition, hits mostly inhibitors. hit rate 0.44% among 230,000. AID 880; active = well fitted inhibition curve with a large enough effect, not every such curve was filed as active; inactive = no such curve, though single readings can be large or run the other way; also: potency is read from the fitted curve at half-maximal effect; nearly all actives have a fitted effect of over 30% in size
Coupling enz: counter-screen for Giardia aldolase inhibitors: coupling enzyme system. AID 2472. coupling enzyme system counterscreen, AmpLite Red fluorescence. activity change, negative = inhibition, % at 58.2 µM, hits read low. hit rate 0.67% among 290,000; in the data active = activity change below about -30%
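Counterscreen lacking aldolase: glyceraldehyde-3-phosphate coupling-enzyme reagent preincubated 10 min at RT with compound (at 57.5 uM final), then substrate/coupling system with AmpLite Red added; fluorescence read at 525/598 nm after 20 min RT.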
TRb-SRC2 inh: inhibitors of human thyroid hormone receptor beta-SRC2 interaction. P10828. TRbeta-SRC2 peptide binding, fluorescence polarization; receptor liganded with 1 µM T3. Potency, µM (titrated, usually from 106 µM), without a hit: top-dose activity change, negative = inhibition, usual class: inhibitors. hit rate 0.065% among 280,000. AID 1469; active = well fitted inhibition curve with a large enough effect; inconclusive = small, poorly fitted or top-dose-only effect, or effect the other way;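 also: potency is read from the fitted curve at half-maximal effect; plate controls were bound peptide for no effect and peptide without receptor for full effect; nearly all actives have a fitted effect of over 50% in size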
Target sequence (P10828 whole entry, looked up): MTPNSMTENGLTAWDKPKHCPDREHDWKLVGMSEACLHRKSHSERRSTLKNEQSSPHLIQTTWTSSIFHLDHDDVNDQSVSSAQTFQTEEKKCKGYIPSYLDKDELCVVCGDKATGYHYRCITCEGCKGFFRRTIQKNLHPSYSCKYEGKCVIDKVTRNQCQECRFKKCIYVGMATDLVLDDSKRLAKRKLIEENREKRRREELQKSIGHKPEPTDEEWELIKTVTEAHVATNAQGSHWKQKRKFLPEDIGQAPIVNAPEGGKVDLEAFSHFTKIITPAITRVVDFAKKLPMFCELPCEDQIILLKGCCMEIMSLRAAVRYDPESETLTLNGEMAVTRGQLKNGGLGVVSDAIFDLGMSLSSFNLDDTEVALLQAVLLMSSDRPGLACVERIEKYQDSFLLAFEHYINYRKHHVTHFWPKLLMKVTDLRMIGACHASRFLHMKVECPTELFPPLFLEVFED
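TRb LBD 0.6 uM + Texas Red SRC2 peptide 20 nM, 1 uM T3, Tris buffer w/ 5% DMSO; compound pinned, 5 h RT; FP read ex 555/em 632; normalized to unbound and bound controls.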
* hit, by the source's call; ? = inconclusive; . = no result shown; ! = repeats disagree; [ ] = dose if it differs, or a comment. Unless noted, % is scaled to controls: 0 for no effect and ±100 for the full control effect.

SMILES | TexasRed fluor | RGS12 GoLoco inh | Coupling enz | TRb-SRC2 inh
Cc1n[nH]c(=S)n(NC(=O)CC(=O)Nn2c(=S)[nH]nc(C)c2=O)c1=O | -4% | 2% | -43* | 5%
O=C(/C=C/c1ccc(O)cc1)c1ccccc1 | -4% | 3% | 0 | 9%
COc1ccc(Nc2nc(C)cc(C)c2C(N)=O)c(OC)c1 | 3% | -17% | -40* | -1%
CCc1ccc(S(=O)(=O)/N=C2\C=C(NS(=O)(=O)c3ccccc3)C(=O)c3ccccc32)cc1 | . | . | -34* | .
CCCn1cc(S(=O)(=O)c2ccc(C)c(C)c2)c(=O)c2cc(F)c(N3CCCCC3)cc21 | 282µM*[quencher] | . | . | -21%
COc1ccc(NC(=O)Cn2c(=O)n(-c3ccc(OC)cc3)c(=O)c3sc4ccccc4c32)cc1 | 0% | . | . | -1%
CCC1(CC)C(=O)C2=C3C1[C@H](C(=O)OC)CC(C(=O)OC)C[C@H]3n1c(=O)n(-c3ccccc3)c(=O)n1[C@H]2C (some centres not stated) | 45µM*[fluorescent] | . | 3 | ?
NS(=O)(=O)c1ccc(N=Nc2c[nH]c(=O)c(O)c2)cc1 | ? | 22%[14.2 µM] | -38* | -12%
CN(C1=C(N2CCCCC2)C(=O)c2ccccc2C1=O)c1ccccc1 | -1% | -2% | -27 | 4%
COc1ccc(-c2ccc(NS(=O)(=O)c3ccc(F)c(C(F)(F)F)c3)cc2)nn1 | 224µM*[quencher] | . | . | -4%
CC(C)C[C@H](NC(=O)[C@@H]1CCC(=O)N1)C(=O)N[C@@H](Cc1ccc(O)cc1)C(=O)N[C@@H](CCC(=O)O)C(=O)N[C@@H](CC(N)=O)C(=O)N[C@@H](CCCCN)C(=O)N1CCC[C@H]1C(=O)N[C@@H](CCCN=C(N)N)C(=O)N[C@@H](CCCN=C(N)N)C(=O)N1CCC[C@H]1C(=O)N[C@@H](Cc1ccc(O)cc1)C(=O)O | -2% | . | 0 | 0%
CC(COc1ccc(/C=C/c2ccccc2)cc1)[N+](C)(C)C (configuration not stated) | -6% | 10µM* | . | 1%
CC[N+]1(CC(O)COC2CC(C)CC(C)(C)C2)CCOCC1 (configuration not stated) | -2% | 5.6µM* | 1 | -1%
COc1cccc(NC(=O)CC(C)S(=O)(=O)c2ccc3c(c2)NC(=O)CO3)c1 (configuration not stated) | 20µM*[quencher] | . | . | -11%
COc1ccc2cc3[n+](cc2c1OC)CCc1cc2c(cc1-3)OCO2 | 0% | 1% | -36*! | -5%
CCCCCCCCCCCC(=O)N(C)CC(=O)O | -1%[201 µM] | . | . | -1%[201 µM]
N#Cc1ccc2ccn(CC(=O)N3CCCc4ccccc43)c2c1 | 0% | 63% | -39* | -18%
CCOC(=O)c1c(C)oc2c1c(C(c1cccnc1)N1CCN(C)CC1)c(O)c1ccccc12 (configuration not stated) | -5% | -2% | -13 | -6%
NC(=O)C[n+]1cccc2ccccc21 | -2% | 11µM* | 3 | -11%
O=C(c1ccccc1)N1CCN(c2ccc(NCc3ccc4c(c3)OCO4)cc2)CC1 | -2% | -15% | 3 | -13%
CCCCn1c(SCC(=O)NCc2ccco2)nc2ccc(N3CCOCC3)cc2c1=O | -1% | -6% | -40* | -2%
Brc1ccc(-c2cn3c(n2)CCc2ccc4cccnc4c2-3)cc1 | -6% | 14% | -31* | -1%
Cc1nnc(N/N=C/c2cc([N+](=O)[O-])c(N3CCC(C)CC3)cc2N2CCC(C)CC2)n1N | -1% | 0% | -45* | 16%
Cc1ccc(C)c(NC(=O)CC2NCCNC2=O)c1 (configuration not stated) | -2% | . | . | 10%
COc1ccc(-c2nnc(Nc3ccc(CC(N)=O)cc3)c3ccccc23)cc1 | 35µM*[quencher] | -4% | 0 | ?
SMILES | TexasRed fluor | RGS12 GoLoco inh | Coupling enz | TRb-SRC2 inh
CN1c2ccccc2C(C)(C)C12C=Nc1c(cc(N3CCOCC3)c3ccccc13)O2 (configuration not stated) | -8% | 2% | -66* | ?
O=[N+]([O-])c1ccccc1-c1ccc(C(=S)N2CCCCC2)o1 | 1% | -5% | -16 | 2%
CC1=CC2(O)OCCN(CCO)C2=CC1=O (configuration not stated) | -25% | -15% | -67* | -16%
Cc1cccc(N=Nc2c(C)c(C#N)c(O)[nH]c2=O)c1 | 3% | 5µM* | 3 | 4%
CC(=O)Oc1ccccc1N(C(C)=O)S(=O)(=O)c1ccc2ccccc2c1 | 0% | 10% | 1 | -10%
COc1cccc(/C=C/C(=O)OCC(=O)NCC2CCCO2)c1 (configuration not stated) | 0% | 6% | 3 | 1%
CCC(C)Nc1ccc(NC(C)CC)cc1 (configuration not stated) | ? | 32µM* | . | -30%[201 µM]
Cc1cc(N/N=C/c2ccccc2)nc(NCc2ccccc2)n1 | -4% | 2% | 0 | 4%
Cc1ccc(CNC(=O)c2cc(NS(=O)(=O)c3ccc(C)cc3)ccn2)cc1 | -12% | . | . | 11%
CCCCC(=O)OCC(=O)[C@]1(O)Cc2c(O)c3c(c(O)c2[C@H](OC2CC(NC(=O)C(F)(F)F)C(O)C(C)O2)C1)C(=O)c1c(OC)cccc1C3=O (some centres not stated) | ? | 3% | . | 2%
NC(=O)c1ccc(-c2ccc(Br)cc2)o1 | -3% | 2% | 4 | 4%
Cc1ccc(CNC(=O)CSc2nc3ccsc3c(=O)n2-c2ccc(C(=O)O)cc2)cc1 | 3% | . | . | 7%
COc1ccc(/C=N/Nc2cc(N(C)C)nc(N(C)C)n2)cc1 | 0% | 1% | -42* | -22%
Cc1nc2ccccc2nc1-c1ccc(N=[N+]([O-])c2ccc(-c3nc4ccccc4nc3C)cc2)cc1 | . | 2%[14.2 µM] | . | .
CCOC(=O)/C(C#N)=C1/C(=O)N(Cc2ccccc2)c2ccccc21 | -4% | 1% | -38* | -6%
Cc1cccc(N2CCN(C(=O)c3oc(=O)c4ccccc4c3-c3ccccc3)CC2C)c1 (configuration not stated) | 1% | . | . | 4%
Cc1ccccc1OCCSc1nc(C)c(Cc2ccccc2)c(=O)[nH]1 | 3.2µM*[quencher] | . | . | ?
CCOc1ccc(NC(=O)CSc2nccn2C2CCCC2)cc1 | -4% | . | . | 0%
O=S(=O)(NCc1ccc(F)cc1)c1ccc2[nH]c3c(c2c1)CCCC3 | 3% | . | . | -1%
COc1cc(-c2cc(C(=O)Nc3c(Cl)cc(Cl)cc3Cl)c3ccccc3n2)cc(OC)c1OC | 1% | -3% | -1 | -6%
COc1cc2ccc(=O)oc2cc1O | -4% | 28µM*! | 3 | -10%
COc1ccccc1/C=C/C(C)=O | -3% | 8% | 5 | 1%
Cc1[nH]c(=O)cc2ccccc12 | 0% | 8.9µM* | 2 | 9%
CC(CNC(=O)Cn1ccc2cc(S(=O)(=O)N3CCCCCC3)ccc21)c1ccccc1 (configuration not stated) | -1% | . | . | 2%
O=C(Nc1ccc2c(c1)CCCN2C(=O)c1cccs1)c1ccc(F)c(F)c1 | 0% | . | . | 0%
